# Most compounds without a hit are left out; they make up all but 7.9% or so of the library.
# KB-3-1 cytotox: KB-3-1 parental cell cytotoxicity | actives 1.4% (n = 400,000) | KB-3-1 viability, CellTiter-Glo ATP luminescence, 72 h | AID 1347075 | Potency, µM (series often up to 46.1 µM), most hits filed as cytotoxic; note: % is set by controls: 0 for no effect and ±100 for the full control effect; nearly all actives have a fitted effect of over 60% in size
#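 Viability of parental KB-3-1 cells, measured by CellTiter-Glo luminescence, followed a 72 h incubation at 37 °C with pinned compounds in phenol-red-free DMEM containing 10% FBS.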
# MCF10A rereplic: induces DNA re-replication in MCF 10a normal breast cells | Potency, µM (doses to about 46.1 µM), without a hit: at the top dose activity, positive = re-replication, usual class: activators | MCF 10A DNA re-replication, Hoechst nuclear intensity, 48 h | actives 2.9% (n = 350,000); note: % of control where 0% means no effect; nearly all actives have a fitted effect of over 50% in size
# KB-V1 MDR tox: KB-V1 MDR subline cytotoxicity. KB-V1 MDR cells viability, CellTiter-Glo, 72 h. Potency, µM (top dose mostly 46.1 µM), hits mostly cytotoxic. actives 3.4% (n = 400,000); note: % is set by controls: 0 for no effect and ±100 for the full control effect; nearly all actives have a fitted effect of over 60% in size
#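 KB-V1 MDR subline cells in DMEM (phenol-red free, 10% FBS) exposed to compounds in qHTS concentration series for 72 h at 37 degrees C. Viability read by CellTiter-Glo luminescence; concentration-effect curves fitted after normalization and correction.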
# HT1080NT lethal: kills 2HG-producing HT-1080-NT fibrosarcoma cells; actives 1.6% (n = 360,000); Potency, µM (titrated, usually from 46.1 µM), for inactives: top-dose activity, negative = less viability, actives largely listed as cytotoxic; HT-1080-NT fibrosarcoma viability, CellTiter-Glo ATP luminescence, 48 h;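 note: NT is the 2HG producing partner of a matched IDH1 knockdown line; 0% = DMSO-treated cells and -100% = media-only wells without cells; nearly all actives have a fitted effect of over 55% in size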
#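 Toxicity toward the 2HG-producing NT line was scored as %Activity, normalised to DMSO and no-cell wells, from CellTiter-Glo luminescence after 48 hours' treatment.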
# HT1080 IDH1KD tx: toxicity to HT-1080 IDH1 knockdown cells (counter line). HT-1080 IDH1 knockdown viability, ATP luminescence, 48 h. Potency, µM (highest dose often 46.1 µM), inactives show at the top dose activity, negative = toxicity, usual class: cytotoxic. actives 2% (n = 360,000);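 note: 0% = DMSO wells and -100% = cell-free medium wells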
#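 Assay cells: HT-1080 with IDH1 knockdown, 750 per well, RPMI/5% FBS. Exposure: 48 h at 37 °C following 2 h pre-incubation. Read: CellTiter-Glo luminescence; fitted concentration-response, curve class assigned.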
# SW480 rereplic: inducers of DNA re-replication in SW480 colon cancer cells; Potency, µM (highest dose often 46.1 µM), without a hit: top-dose re-replication activation, hits mostly activators; SW480 DNA re-replication, Hoechst DNA content imaging, 48 h; AID 624297; actives 1.8% (n = 340,000); note: % of control where 0% means no effect; nearly all actives have a fitted effect of over 55% in size
#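 DNA re-replication was detected as more nuclei of elevated Hoechst intensity after 48 hr exposure to compound (23 nL pinned per well of 250 cells).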
# * marks the source's active call; other numbers are inactive results; i = inactive; ? = inconclusive; nt = no result given; [ ] = remark or other dose. Calls come from the whole dose curve; as a rule, active = well fitted curve in the direction sought with a large enough effect; inconclusive = small, poorly fitted or top-dose-only effect, or another doubt; inactive = no such curve, though single readings can be large; an effect the other way counts as inactive or inconclusive. Potency is the fitted concentration of half-maximal effect.
SMILES,KB-3-1 cytotox,MCF10A rereplic,KB-V1 MDR tox,HT1080NT lethal,HT1080 IDH1KD tx,SW480 rereplic
COc1cccc(CNc2sc3c(c2C(=O)Nc2ccc(OC)cc2OC)CCC3)c1,i,nt,i,nt,nt,nt
CNc1c(Br)cc(C(O)C2=CCc3ccccc32)cc1Br (configuration not stated),i,nt,i,nt,nt,nt
COC(CN(C(=O)CCl)C(C(=O)NC1CCCCC1)c1ccc(Cl)cc1)OC (configuration not stated),?,12%,?,-11%,-19%,9%
COc1ccccc1N=Cc1c(C)c(C#N)c2[nH]c3ccccc3n2c1=O,i,?,i,-1%,-3%,-2%
COc1ccc2nc(SCC(=O)NC(C)(C)C)[nH]c2c1,i,8.2µM*,i,0%,0%,?
O=C(NCCN1CCOCC1)c1noc2c1CCc1ccccc1-2,i,-2%,12µM*,5%,-16%,-15%
O=C(N/N=C/c1cccc(Oc2ccc([N+](=O)[O-])cc2[N+](=O)[O-])c1)c1cncc(Br)c1,i,4%,i,?,11µM*,?
COc1ccccc1CN(C)C(=O)c1cc(C)nc2ccccc12,?,?,?,-2%,-2%,-5%
O=C(Sc1ccccc1)c1cccc(Cn2cc(C(F)(F)F)ccc2=O)c1,i,?,?,18µM*,23µM*,18%
CC(C)C1C(C#N)=C(N)Oc2n[nH]c(-c3ccc4ccccc4c3)c21 (configuration not stated),?,-3%,8.2µM*,?,?,?
CN(CC(=O)Nc1cccc(F)c1)C(=O)/C=C/c1ccc(S(=O)(=O)N2CCCCCC2)cc1,i,8%,18µM*,-12%,?,7%
Cc1cc2c(cc1C)N(C(=O)CCl)CC(=O)N2,?,nt,?,?,23µM*,nt
Cc1ccc(C(=O)N2CCCC(C(=O)Nc3cccc(-c4ccc(F)cc4)c3)C2)cn1 (configuration not stated),i,?,?,-25%,-15%,-2%
COc1ccc(N(CC(=O)Nc2cccc3ccccc23)S(C)(=O)=O)cc1,i,?,i,3%,3%,-39%
CCCCC(=O)Nc1cccc(-c2csc(-c3ccccc3)n2)c1,i,26µM*,i,-22%,?,?
Cc1ccc(-c2csc(NC(=O)/C=C/c3cccs3)n2)cc1C,?,?,9.2µM*,-7%,-19%,10%
COc1cc(OC)c2c(-c3ccccc3)cc(=O)oc2c1C(CCN1CCOCC1)c1ccc2c(c1)OCO2 (configuration not stated),i,?,i,23µM*,?,-12%[9.22 µM]
COc1ccc(OC)c(NC(=O)c2c(NCc3ccc(N(C)C)cc3)sc3c2CCCC3)c1,i,nt,i,nt,nt,nt
CCOc1ccccc1C(=O)NCC(c1ccc(N(C)C)cc1)N1CCc2ccccc21 (configuration not stated),i,nt,i,nt,nt,nt
CCN(CC)c1ccc(C(=O)Nc2cccc(F)c2)cc1,i,?,i,?,?,13µM*
Cc1ccn2c(NC3CCCC3)c(-c3ccncc3)nc2c1,i,3%,i,9%,6%,-26%
CC1C(=O)C(=O)C=CN1C (configuration not stated),nt,6%,nt,nt,nt,-2%
Cc1ccccc1OCC(=O)Nc1nc(-c2ccncc2)cs1,i,7%,15µM*,-16%,-10%,-7%
O=C(N/N=C/c1ccccc1F)C(=O)N1CCCCCC1,i,-14%,i,7%,0%,-19%
Cc1ccsc1CN(C)CC(=O)N(C)CC(=O)Nc1c(Cl)cccc1Cl,i,nt,?,1%,5%,nt

# Bioassay records (PubChem)
